Assay [1] deals with Human papillomavirus type 1a protein E7 (residues 44-93). Kind of assay: small molecules binding HPV E7 44-93 – biochemical, small-molecule microarray, residues 44-93, 635 nm fluorescence, primary screen (AID 1108).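 Also: E7 fragment applied at 1 µg/mL in TBST for 1 h at 4 C; score combines spot fluorescence with its signal to noise ratio.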 To be noted: fluorescence 635 nm, higher = more signal.
Assay [2] in a line: hepatitis C replication reporter changes, two-sided – Huh7 cells, luciferase reporter, HCV replication inhibitor project, primary screen (AID 1109).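 Also: huh7 hepatoma cells harbouring a luciferase neomycin HCV replicon reporter; luciferase luminescence as measure of HCV replicon replication; test concentration not given here.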 To be noted: Huh7 HCV replicon luciferase reporter, 48 h; higher = more signal.
Assay [3] deals with Left-right determination factor 2 (Homo sapiens) (UniProt O00292). As to the kind of experiment: small molecules binding LEFTY2 protein – biochemical, small-molecule microarray, 635 nm fluorescence scan, primary screen (AID 1110). To be noted: higher = more signal.
Assay [4] concerns the target Calmodulin-1 (Homo sapiens) (UniProt P0DP23). As to the kind of experiment: small molecules binding calmodulin-1 with EGTA – biochemical, small-molecule microarray, Cy5-labelled CALM1, profiling panel (AID 1111).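 Also: labelled calmodulin applied in Tris saline Tween buffer holding calcium plus EGTA and DTT.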 The note with it: Cy5-CALM1 binding fluorescence, higher = more signal.
Assay [5] shares this target. Kind of assay: small molecules binding Ca-loaded calmodulin-1 – biochemical, small-molecule microarray, Cy5-labelled CALM1, plus calcium, artefact control for SMM control-protein annotation, profiling panel (AID 1112).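 Also: score merges spot fluorescence with signal to noise from triplicate slides.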 The note with it: Cy5-CALM1 binding fluorescence, higher = more signal.
A short description of assay [6]: probe aWnt5a binding to arrayed compounds – biochemical, biotinylated probe, 635/667 nm fluorescence, primary screen (AID 1113).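 Also: score merges 667 nm fluorescence intensity with signal-to-noise per printed feature.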 To be noted: small-molecule microarray, higher = more signal.
Assay [7] can be described thus: probe aShh binding to arrayed compounds – biochemical, biotinylated probe, 635/667 nm fluorescence, primary screen (AID 1114).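 Also: probe is biotin-labelled aShh protein from a stem cell growth factor screen; measures binding of labelled protein to compounds printed on the slide; score merges feature fluorescence at 667 nm with signal-to-noise.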 The note with it: small-molecule microarray, higher = more signal.
The nature of assay [8]: probe aNog binding to arrayed compounds – biochemical, biotinylated probe, 635/667 nm fluorescence, primary screen (AID 1115).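 Also: probe is biotinylated aNog protein used at 0.15 µg/mL for 1 h at 4 C; z-score combines 667 nm fluorescence of each spot with its signal to noise.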 The note with it: small-molecule microarray, higher = more signal.
Assay [9] concerns the target Torsin-1A-interacting protein 1 (Homo sapiens) (UniProt Q5JTV8). As to the kind of experiment: compound microarray binding of lysate hLAP1 – cell lysate, small-molecule microarray, COS7 lysate, 635/667 nm fluorescence, primary screen (AID 1116). To be noted: 635 nm fluorescence, higher = more signal.
The target of assay [10] is Alpha-bungarotoxin (Bungarus multicinctus) (UniProt P60615). As to the kind of experiment: compounds binding labelled alpha-BTX control protein – biochemical, small-molecule microarray, Alexa647 label, 635/667 nm fluorescence, artefact control for SMM control protein annotation, profiling panel (AID 1117). To be noted: alpha-BTX-A647 binding fluorescence, higher = more signal.

A further assay deals with Albumin (Bos taurus) (UniProt P02769). Kind of assay: compounds binding labelled BSA control protein – biochemical, small-molecule microarray, Alexa647 label, 635/667 nm fluorescence, artefact control for SMM control protein annotation, profiling panel (AID 1118).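 Also: score merges 667 nm emission intensity and signal-to-noise per printed compound spot.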 To be noted: BSA-A647 binding, fluorescence 635 nm, higher = more signal.
The nature of assay [11]: probe aXIP binding to arrayed compounds – biochemical, NeuroSMM set, 635/667 nm fluorescence, primary screen (AID 1119).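 Also: probe is the protein aXip251-270 applied at 1 µg/mL to compound-printed slides; binding of probe to printed compounds measured as 667 nm fluorescence plus signal to noise.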 To be noted: small-molecule microarray, higher = more signal, called active from +8 up or from −8 down.
A short description of assay [12]: probe aNOTCH3 binding on compound microarray – biochemical, small-molecule microarray, 635/667 nm fluorescence, primary screen (AID 1120).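 Also: probe is a biotin-tagged antibody raised against NOTCH3 rather than NOTCH3 protein; score merges spot fluorescence near 667 nm with spot signal to noise.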 To be noted: higher = more signal.
Assay [13] is described as follows: probe aNOTCH2 binding on compound microarray – biochemical, small-molecule microarray, 635/667 nm fluorescence, primary screen (AID 1121).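 Also: score merges feature fluorescence read at 667 nm with its signal to noise.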 To be noted: higher = more signal.
Assay [14] has as its target Carbonic anhydrase 2 (Homo sapiens) (UniProt P00918). Kind of assay: compounds binding carbonic anhydrase 2 – biochemical, small-molecule microarray, Alexa647-labelled CAII, profiling panel (AID 1122). To be noted: CAII-A647 binding fluorescence, higher = more signal.
Assay [15] can be described thus: COS7 lysate on small-molecule microarray, probe aHis, 635 nm (AID 1123).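 Also: z-score combines 667nm fluorescence intensity with signal-to-noise per printed compound spot.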 The note with it: COS7 cell lysate, fluorescence, higher = more signal.
A short description of assay [16]: probe aLAP1 signal on lysate-treated microarray – cell lysate, small-molecule microarray, COS7 lysate, primary screen (AID 1124).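 Also: lysate comes from COS7 cells expressing LAP1 and is applied at 0.3 µg/mL; score merges spot fluorescence near 667 nm with signal-to-noise over triplicate slides.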 The note with it: probe aLAP1, fluorescence, higher = more signal.
The subject of another assay is Sam68 (KHDRBS1). Kind of assay: compounds binding KHDRBS1 protein – biochemical, small-molecule microarray, 635 nm fluorescence, primary screen (AID 1125).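 Also: score merges 667 nm channel intensity with signal to noise over triplicate slides.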 To be noted: higher = more signal.
In assay [17] the test system is Chordin-like protein 2 (CHRDL2). As to the kind of experiment: compounds binding chordin-like 2 – biochemical, small-molecule microarray, 635 nm fluorescence, primary screen (AID 1126).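 Also: printed compound slides probed with Chrdl2 protein at 4 µg/mL for 1 h at 4 C; score merges 667 nm emission intensity with signal to noise over three replicate slides.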 The note with it: fluorescence 635 nm, higher = more signal.
In assay [18] the target is Concanavalin-A (Canavalia ensiformis) (UniProt P02866). As to the kind of experiment: compounds binding concanavalin A lectin – biochemical, small-molecule microarray, Alexa647 label, 635 nm, artefact control for SMM control protein annotation, primary screen (AID 1127).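 Also: z combines 667 nm emission intensity with signal-to-noise across three replicate slides.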 The note with it: ConA-A647 binding fluorescence, higher = more signal.

The source made the active and inactive calls.

Chain of Alpha-bungarotoxin (Bungarus multicinctus) (P60615 whole entry, looked up): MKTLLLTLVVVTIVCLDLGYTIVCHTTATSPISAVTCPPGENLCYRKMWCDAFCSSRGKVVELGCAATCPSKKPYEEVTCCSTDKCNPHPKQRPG
Chain of Albumin (Bos taurus) (P02769 whole entry, looked up): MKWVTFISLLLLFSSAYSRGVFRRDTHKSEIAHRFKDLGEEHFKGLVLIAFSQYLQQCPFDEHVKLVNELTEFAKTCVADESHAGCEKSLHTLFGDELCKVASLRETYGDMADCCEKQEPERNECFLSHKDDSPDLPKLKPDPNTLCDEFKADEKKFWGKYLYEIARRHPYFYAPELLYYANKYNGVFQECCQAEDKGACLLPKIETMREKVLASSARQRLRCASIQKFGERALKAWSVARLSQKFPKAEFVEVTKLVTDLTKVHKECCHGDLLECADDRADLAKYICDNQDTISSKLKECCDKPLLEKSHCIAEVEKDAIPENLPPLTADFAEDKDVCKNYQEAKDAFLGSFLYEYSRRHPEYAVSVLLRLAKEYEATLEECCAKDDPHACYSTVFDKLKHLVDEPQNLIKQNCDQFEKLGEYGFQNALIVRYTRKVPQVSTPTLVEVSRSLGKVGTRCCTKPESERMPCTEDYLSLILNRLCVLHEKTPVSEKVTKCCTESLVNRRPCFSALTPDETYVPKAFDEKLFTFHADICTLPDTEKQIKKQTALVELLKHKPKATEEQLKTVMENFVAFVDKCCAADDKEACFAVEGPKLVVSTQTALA
Chain of Concanavalin-A (Canavalia ensiformis) (P02866 whole entry, looked up): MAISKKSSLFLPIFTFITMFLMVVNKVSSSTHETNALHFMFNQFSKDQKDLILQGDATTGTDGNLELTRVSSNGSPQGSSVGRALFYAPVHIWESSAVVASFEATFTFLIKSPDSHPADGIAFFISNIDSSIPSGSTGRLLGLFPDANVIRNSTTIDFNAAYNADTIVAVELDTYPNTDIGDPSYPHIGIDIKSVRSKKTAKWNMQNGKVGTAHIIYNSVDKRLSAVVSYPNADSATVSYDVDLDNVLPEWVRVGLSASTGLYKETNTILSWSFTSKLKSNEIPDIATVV
Chain of Torsin-1A-interacting protein 1 (Homo sapiens) (Q5JTV8 whole entry, looked up): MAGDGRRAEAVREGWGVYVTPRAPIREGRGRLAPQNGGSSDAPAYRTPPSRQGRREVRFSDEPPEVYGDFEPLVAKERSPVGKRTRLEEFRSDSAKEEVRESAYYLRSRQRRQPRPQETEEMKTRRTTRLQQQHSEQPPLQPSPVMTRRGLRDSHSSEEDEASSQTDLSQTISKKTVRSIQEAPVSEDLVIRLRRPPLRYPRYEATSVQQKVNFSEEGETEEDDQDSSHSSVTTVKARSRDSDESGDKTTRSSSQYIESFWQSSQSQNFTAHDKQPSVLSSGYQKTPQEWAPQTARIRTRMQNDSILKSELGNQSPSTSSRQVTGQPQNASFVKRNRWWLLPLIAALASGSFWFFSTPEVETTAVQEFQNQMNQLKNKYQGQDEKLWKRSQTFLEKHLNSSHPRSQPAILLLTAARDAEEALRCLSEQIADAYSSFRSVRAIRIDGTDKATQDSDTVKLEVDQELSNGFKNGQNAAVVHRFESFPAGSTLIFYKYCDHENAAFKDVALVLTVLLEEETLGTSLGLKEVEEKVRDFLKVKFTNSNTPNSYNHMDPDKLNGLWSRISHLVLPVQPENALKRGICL
Chain of Left-right determination factor 2 (Homo sapiens) (O00292 whole entry, looked up): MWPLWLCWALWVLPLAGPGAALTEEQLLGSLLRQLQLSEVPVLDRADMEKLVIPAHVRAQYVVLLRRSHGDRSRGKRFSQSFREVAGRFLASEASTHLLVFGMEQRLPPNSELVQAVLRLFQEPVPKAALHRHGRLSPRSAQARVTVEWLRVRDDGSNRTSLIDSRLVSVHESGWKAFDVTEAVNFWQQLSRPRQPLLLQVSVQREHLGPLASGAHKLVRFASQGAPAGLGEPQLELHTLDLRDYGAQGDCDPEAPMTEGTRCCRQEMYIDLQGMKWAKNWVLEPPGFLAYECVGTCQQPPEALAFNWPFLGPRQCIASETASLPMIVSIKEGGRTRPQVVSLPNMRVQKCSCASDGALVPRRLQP

As for `CCCC#C[Si](O[C@H](CC)c1cn([C@H](CO)Cc2ccccc2)nn1)(C(C)C)C(C)C`, the composite z-score is 1.08 in [1]; 0.728 in [3]; 0.486 in [4]; -0.0381 in assay [5]; 0.0597 in assay [6]; -0.0866 in assay [7]. Besides, the composite z-score was 0.26 in assay [8]; 0.761 in assay [9]; 0.701 in [10]; 0.868 with Albumin (Bos taurus); -0.108 in [12]; -0.0986 in assay [13]. The composite z-score in [14] is 0.667; in assay [15] it was 0.516; in assay [16] it was -0.126; in the assay on Sam68 (KHDRBS1), 0.838; in assay [17], 0.322; in assay [18] it was 0.632. In assay [2], the z-score is -0.256. The composite Z-score in assay [11] is -0.483 (inactive).
Consider `COc1ccc([Si](C)(C)[C@H]2[C@H](CC(=O)N3CCC[C@H]3CO)O[C@@]3(C(=O)N(Cc4cccc(N5C(=O)c6cccc7cccc5c67)c4)c4ccccc43)[C@@H]2C)cc1`, for which the composite z-score in [1] was 1.34; in assay [3], 0.758; in [4], 0.681; in assay [5], -0.0975; in [6] it was 0.0775; in assay [7] it was -0.196. Also, the composite z-score in assay [8] is 1.02; in assay [9], 0.582; in assay [10], 1.56; in the assay with Albumin (Bos taurus) it was 0.416; in [12], 0.143; in assay [13], -0.0745. Also, the composite z-score in assay [14] turned out to be 0.346; in [15] it was 1.53; in [16], 0.0595; with Sam68 (KHDRBS1), 1.04; in assay [17], 0.956; in assay [18], 1.1. Further, in assay [2], the z-score was -3.12. Further, the composite Z-score in assay [11] was 0.488 (inactive).
Take `CC(C)C[C@@H]1NC(=O)[C@H]2C[C@@H](C(=O)NCCCCCCN)[C@@H](c3ccc(O)cc3)N2C1=O`: the composite z-score is 0.302 in assay [1]; 0.057 in assay [3]; 0.143 in assay [4]; 0.307 in assay [5]; 0.055 in assay [6]; -0.214 in assay [7]. Also, the composite z-score in [8] was 0.103; in [9] it was 1.13; in assay [10], 0.585; with Albumin (Bos taurus), 0.0662; in assay [12] it was -0.0023; in [13], 0.171. In addition, the composite z-score came to 0.728 in [14]; 2.16 in [15]; 0.627 in assay [16]; 0.633 with Sam68 (KHDRBS1); 1.22 in assay [17]; 1.18 in assay [18]. In [2], this compound displayed a z-score of 0.742. In assay [11], the composite Z-score was 0.0781 (inactive).
As to `CCCC=C(CCC)[C@@H](NS(=O)(=O)c1cccs1)c1ccc(C(=O)OC)cc1`, the composite z-score in assay [1] was 1.37; in assay [3], -0.452; in assay [4] it was 1.6; in assay [5], 0.85; in [6], 0.105; in assay [7] it was 0.605. In addition, the composite z-score in [8] is 1.41; in [9], 0.554; in assay [10], 1.24; with Albumin (Bos taurus), 1.06; in [12], 0.17; in assay [13] it was 0.0592. The composite z-score was 0.748 in assay [14]; 2.94 in assay [15]; 0.157 in assay [16]; 1.32 in the assay with Sam68 (KHDRBS1); -1.19 in assay [17]; 1.17 in assay [18]. The z-score in assay [2] is -2.93. In [11], the composite Z-score was -0.227 (inactive).
For `CCOC1=C2C(CN(S(=O)(=O)c3ccc(C)cc3)C2c2ccc(C)cc2)C2C(=O)N(c3ccccc3)C(=O)C2C1` (stereo not given), the composite z-score was 1.11 in assay [1]; 0.349 in assay [3]; 0.861 in [4]; 0.528 in assay [5]; -0.106 in [6]; 0.0893 in assay [7]. For the same compound, the composite z-score in assay [8] was 0.194; in assay [9], 0.326; in [10] it was 0.389; with Albumin (Bos taurus), 0.453; in assay [12] it was 0.24; in assay [13], -0.0665. The composite z-score in assay [14] was 0.676; in assay [15], 1.58; in assay [16], 0.377; in the assay on Sam68 (KHDRBS1), 0.814; in [17] it was 0.479; in assay [18] it was 0.654. For the same compound, the z-score in [2] was -0.348. In assay [11], the composite Z-score is 0.0045 (inactive).

Values taken from PubChem BioAssay.
